Shown is part of a subset that was picked to be rich in hits.
Shiga inhibitor: blocks Shiga toxin action in Vero cells; Vero cells, Shiga toxin protein synthesis inhibition reporter; inhibition, % at 38.7 µM; 290,000 compounds, 9.2% hits; AID 2315; in the data active = inhibition mostly above about 28%, no sharp cut-off; inactive = mostly below about 43%
LmPK inh: blocks Leishmania mexicana pyruvate kinase activity; purified LmPK, Kinase-Glo ATP luminescence, 1 h; Potency, µM (highest dose often 57.5 µM), actives largely listed as inhibitors; 290,000 compounds, 0.37% hits; active = well fitted curve in the direction sought with a large enough effect; inconclusive = small, poorly fitted or top-dose-only effect, or another doubt; inactive = no such curve, though single readings can be large; an effect the other way counts as inactive or inconclusive
Target sequence (Q27686 whole entry, looked up): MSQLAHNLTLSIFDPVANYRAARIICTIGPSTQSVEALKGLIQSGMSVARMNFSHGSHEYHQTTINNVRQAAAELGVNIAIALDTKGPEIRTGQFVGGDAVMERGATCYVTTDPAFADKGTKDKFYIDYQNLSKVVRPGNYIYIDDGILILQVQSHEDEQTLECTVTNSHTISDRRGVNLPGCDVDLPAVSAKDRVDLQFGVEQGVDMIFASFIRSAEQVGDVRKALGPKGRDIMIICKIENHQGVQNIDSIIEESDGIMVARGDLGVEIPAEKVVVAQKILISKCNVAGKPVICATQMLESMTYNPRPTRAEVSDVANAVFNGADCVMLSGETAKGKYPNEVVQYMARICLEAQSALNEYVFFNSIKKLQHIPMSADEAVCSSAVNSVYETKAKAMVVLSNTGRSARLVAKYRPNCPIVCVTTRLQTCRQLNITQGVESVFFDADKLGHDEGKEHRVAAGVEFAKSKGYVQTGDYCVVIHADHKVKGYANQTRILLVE
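ATP generated from ADP (0.1 mM) and PEP (0.5 mM) by 0.1 nM LmPK over 1 h at room temperature (pH 7.2 imidazole buffer) was detected by coupled luciferase luminescence. Values were normalized to uninhibited and no-enzyme wells.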
SARS PLpro yeast: blocks SARS-CoV papain-like protease in a yeast assay. S. cerevisiae expressing SARS-CoV PLpro, growth rescue. Potency, µM (series often up to 32.9 µM), hits mostly activators. 330,000 compounds, 0.19% hits. AID 485353; also: nearly all actives have a fitted effect of over 55% in size
CHX counter: affects cycloheximide protein synthesis inhibition readout, counter-screen | cell reporter, cycloheximide protein synthesis inhibition counterscreen | max response, % | 300,000 compounds, 12% hits; in the data active = max response mostly above about 13%, no sharp cut-off; inactive = mostly below about 14%; also: read at 38.3 µM for the half of the compounds with a filed dose
NS1 function inh: influenza NS1 inhibition. Potency, µM (doses to about 46.1 µM). 270,000 compounds, 0.4% hits. AID 2326; also: actives are rising curves; nearly all actives have a fitted effect of over 50% in size
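Read-out: OD600 growth recovery of NS1-expressing budding yeast. Cells grown overnight at 30C in -URA glucose medium, washed, resuspended and diluted 1:100 in 2% galactose assay medium, pH 6.0. Same strain lacking NS1 served as positive control.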
TbPYK inhibitor: inhibitors of Trypanosoma brucei pyruvate kinase. Q57TT1. TbPYK enzyme, Kinase-Glo Plus ATP luminescence, 45 min. Potency, µM (series often up to 76.8 µM), actives largely listed as inhibitors. 410,000 compounds, 0.12% hits; active = well fitted curve in the direction sought with a large enough effect; inconclusive = small, poorly fitted or top-dose-only effect, or another doubt; inactive = no such curve, though single readings can be large; an effect the other way counts as inactive or inconclusive; also: nearly all actives have a fitted effect of over 50% in size
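Quantitative HTS: titrated library compounds versus trypanosomal pyruvate kinase in TEA buffer (pH 7.2) containing KCl, MgCl2, BSA and Tween-20. Reactions were initiated with ADP, 130 uM final. Kinase-Glo Plus luminescence was read after 45 min at RT.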
Each line names hits and unclear results; the compound was inactive in the other large screens. Unless noted, calls follow the shape of the full dose curve.

COc1ccc2c(c1)NP(=S)(Oc1ccccc1)N2 (stereo unspecified)	Shiga inhibitor 86.0, LmPK inh inconclusive, CHX counter 64.0
CC1=C(C)/C(=N/OC(=O)c2cccc([N+](=O)[O-])c2)C=CC1=O	Shiga inhibitor 90, CHX counter 56
CC(C)C(=O)N1CCN(c2ccc(NC(=O)c3ccco3)cc2Cl)CC1	none
Cc1ccc(NC(=O)Cc2noc3ccccc23)c(C)c1	Shiga inhibitor 31.7
Cc1cc(C)n(NC(=S)NC2CCCC2)c(=O)c1C#N	none
CCn1nc(C)c(/C=N/NC(=O)c2nc3nc(C)cc(C)n3n2)c1C	none
CC(C)(C)[C@H]1C=C(C(=O)NCc2ccccc2)O[C@@H](OCCCCO)C1	none (no result: Shiga inhibitor, LmPK inh, SARS PLpro yeast, CHX counter, NS1 function inh)
Cc1cc(C(C)(C)C)ccc1NC(=O)CC(C)(C)CC(=O)O	Shiga inhibitor 82, CHX counter 49
COC(=O)C1=C(C(=O)OC)[C@@H]2N(C)c3ccccc3[C@@]23C[C@@H](C(=O)OC)N(C(=O)c2ccc(Br)cc2)C3=N1	none
CC(=O)Nc1ccc(SCC(=O)c2cc(C)n(Cc3cccs3)c2C)cc1	Shiga inhibitor 100.8, CHX counter 77.2, NS1 function inh inconclusive
Cc1cc(/C=N/NC(=O)c2ccccn2)c(C)n1-c1cccc([N+](=O)[O-])c1	Shiga inhibitor 90, CHX counter 50 (no result: NS1 function inh)
Cc1ccc2nc3n(c(=O)c2c1)-c1cc(Cl)ccc1C(=O)NC3Cc1ccc(O)cc1 (stereo unspecified)	none (no result: Shiga inhibitor, LmPK inh, CHX counter, NS1 function inh, TbPYK inhibitor)
Cc1ccc(-c2nn(-c3ccccc3)cc2CO)cc1	Shiga inhibitor 144, CHX counter 42
CCOc1ccc(N(C(=O)CC(C)C)S(=O)(=O)c2ccc3c(c2)oc(=O)n3C)cc1	none (no result: Shiga inhibitor, LmPK inh, SARS PLpro yeast, CHX counter, NS1 function inh)
COc1ccc2c(CN(C)c3ccccc3)cc(=O)oc2c1	CHX counter 22
CCc1ccc(OCc2ccc(C(=O)NCc3ccccn3)o2)cc1	CHX counter 32
O=C(CSc1ccc(-c2ccccn2)nn1)N1CCCCC1	Shiga inhibitor 72, CHX counter 31 (no result: NS1 function inh)
COc1ccc(CCNC(=O)C2COc3ccccc3O2)cc1OC (stereo unspecified)	none (no result: Shiga inhibitor, LmPK inh, SARS PLpro yeast, CHX counter, NS1 function inh)
CC(=O)c1sc(NC(=O)c2ccco2)nc1-c1ccccc1	Shiga inhibitor 64.6, CHX counter 21.4
O=C(Nc1ccccc1)c1ccc(-c2ccc([N+](=O)[O-])cc2)o1	Shiga inhibitor 69, CHX counter 31
O=C1Nc2ccccc2/C1=C/c1cnc[nH]1	none
C/C(=N\NC(=O)c1ccc(CSc2nncn2C)cc1)c1cccs1	Shiga inhibitor 107, CHX counter 28
COc1cccc(C(=O)NCc2cn3ccsc3n2)c1	CHX counter 15.9
Cc1ccnc(-n2c(-c3ccccc3)nc3ccccc3c2=O)c1	none
COc1cccc(-n2nnnc2SCC(=O)NC2CCCC2)c1	none
Cc1cccc(Cn2c(=O)n(-c3cc(C)cc(C)c3)c(=O)c3oc4ccccc4c32)c1	none (no result: Shiga inhibitor, LmPK inh, SARS PLpro yeast, CHX counter, NS1 function inh)
COc1ccc(NC(=O)Nc2nnc(Cc3ccc(F)cc3)s2)cc1	none
Cc1c(C(=O)N2CCCC2)oc2c1-c1nn(CC(=O)NCc3ccccc3Br)cc1CC2	none (no result: Shiga inhibitor, LmPK inh, SARS PLpro yeast, CHX counter, NS1 function inh)
Cc1c(N=Cc2nc3ccccc3[nH]2)c(=O)n(-c2ccccc2)n1C	Shiga inhibitor 89.7, CHX counter 46.4
CCCCN(C(=O)c1ccc(NC2CC2)c([N+](=O)[O-])c1)c1c(N)n(CCCC)c(=O)[nH]c1=O	none (no result: Shiga inhibitor, LmPK inh, CHX counter, NS1 function inh)
O=C(Nc1cccc(F)c1)NC1CCCCC1	Shiga inhibitor 96.4, CHX counter 31.8, TbPYK inhibitor inconclusive
CCOc1ccc(NC(=O)c2nnn(-c3ccc(F)c(Cl)c3)c2C)cc1	none (no result: Shiga inhibitor, LmPK inh, SARS PLpro yeast, CHX counter, NS1 function inh)
c1ccc(Cn2c(-c3ccco3)nc3nc4ccccc4nc32)cc1	LmPK inh inconclusive, CHX counter 28
CCOC(=O)c1sc(Nc2nc3c(F)cccc3s2)cc1C	Shiga inhibitor 72.5, CHX counter 38.1
O=C(CCc1ccccc1)Nc1ccc(Cl)cn1	Shiga inhibitor 134, SARS PLpro yeast inconclusive, CHX counter 46
CCC(Sc1nnc(-c2ccc(OC)c(OC)c2)c(-c2ccc(OC)c(OC)c2)n1)C(=O)NC1CCCC1 (stereo unspecified)	none (no result: Shiga inhibitor, LmPK inh, SARS PLpro yeast, CHX counter, NS1 function inh)
O=[N+]([O-])c1cc2c(c(CSc3nnc4ccccn34)c1)OCOC2	none
COc1ccc(-c2nc(CCl)cs2)cc1OC	Shiga inhibitor 45, CHX counter 29 (no result: NS1 function inh)
CCOC(=O)c1c(NC(=O)CCCOc2ccc(C)cc2)sc2c1CCC(C)C2 (stereo unspecified)	none (no result: Shiga inhibitor, LmPK inh, SARS PLpro yeast, CHX counter, NS1 function inh)
CN(C)c1cccc(C(=O)OCC(=O)NCc2ccco2)c1	CHX counter 18.7
Cc1c(C(=O)OC(C)CCN(C)C)oc2ccccc12 (stereo unspecified)	none
Cc1cc(O)ccc1N/C=C/c1onc(C)c1[N+](=O)[O-]	Shiga inhibitor 64.4, CHX counter 38.7 (no result: NS1 function inh)
OCCN[C@@H]1c2cc(Cl)ccc2-c2c(Cl)cc(Cl)cc21	none (no result: Shiga inhibitor, LmPK inh, SARS PLpro yeast, CHX counter, TbPYK inhibitor)
O=C(CSc1nc2[nH]ncc2c(=O)[nH]1)Nc1cc(C(F)(F)F)ccc1Cl	none (no result: Shiga inhibitor, LmPK inh, SARS PLpro yeast, CHX counter, NS1 function inh)
Cc1nn(-c2ccc(C(=O)OC(C)C)cc2)c(C)c1[N+](=O)[O-]	Shiga inhibitor 62, CHX counter 32 (no result: NS1 function inh)
CSc1ccc(CCNC(=O)C(C)n2c(C)c3cnn(-c4ccccc4)c(=O)c3c2C)cc1 (stereo unspecified)	none (no result: Shiga inhibitor, LmPK inh, SARS PLpro yeast, CHX counter, NS1 function inh)
Cc1cc(C(=O)COC(=O)c2ccccc2Br)c(C)n1CC1CCCO1 (stereo unspecified)	LmPK inh inconclusive
O=C1NC[C@@H](CCCCN2CCN(CCC3CCCCC3)C(=O)C2=O)N(Cc2ccccc2)C1=O	none (no result: Shiga inhibitor, LmPK inh, SARS PLpro yeast, CHX counter, NS1 function inh)
CN(C)S(=O)(=O)c1cccc(C(=O)Nc2ccc3c(c2)CCC3)c1	Shiga inhibitor 106, CHX counter 43
CC(=O)c1cccc(NC(=O)c2c(C)nn(-c3ccc(F)cc3)c2-n2cccc2)c1	none (no result: Shiga inhibitor, LmPK inh, SARS PLpro yeast, CHX counter, NS1 function inh)
COc1ccc2oc(C(=O)OC/C(O)=C(\C#N)c3nc4ccccc4[nH]3)c(C)c2c1	none
CC(NC(=O)Cc1cc(F)cc(F)c1)C(=O)NC(C(=O)OC(C)(C)C)c1ccccc1 (stereo unspecified)	none (no result: LmPK inh, SARS PLpro yeast, NS1 function inh, TbPYK inhibitor)
Cc1cc2cc(CNC(=O)c3ccc4c(c3)OCO4)ccc2[nH]1	CHX counter 20
O=C(O)c1ccccc1C=NNc1ccccn1	none (no result: Shiga inhibitor, LmPK inh, SARS PLpro yeast, CHX counter, NS1 function inh)
CC(=O)Nc1cc(Br)ccc1O	none
CCOc1ccc(Nc2nc(N)nc(CSC(=S)N3CCOCC3)n2)cc1	CHX counter 44
CCOC(=O)c1cnn(-c2ccc([N+](=O)[O-])cc2)c1N	CHX counter 15
COc1ccc2cc(C3CC(c4cccs4)=NN3S(C)(=O)=O)c(Cl)nc2c1 (stereo unspecified)	CHX counter 24, NS1 function inh inconclusive
COCCCn1c(SCC(=O)Nc2ccc(OC)cc2)nc2c(sc3ccccc32)c1=O	none (no result: Shiga inhibitor, LmPK inh, SARS PLpro yeast, CHX counter, NS1 function inh)
CCCCN1CC(=O)N2[C@@H]3c4cc(OC)ccc4OC[C@@H]3[C@H](C(=O)OCC)[C@]2(C)C1=O	none (no result: Shiga inhibitor, LmPK inh, SARS PLpro yeast, CHX counter, NS1 function inh)
Cc1ccc(NC(=O)CS(=O)c2ccccc2N)c(C)c1 (stereo unspecified)	CHX counter 37.6
O=C(N/N=C/c1cccc(O)c1)c1ccc(COc2cccc3cccnc23)cc1	Shiga inhibitor 35, CHX counter 21 (no result: NS1 function inh)
CCOC(=O)c1[nH]cnc1C(=O)Nc1ccc(Cl)cc1	none
Cn1cccc1-c1cc(C(=O)N/N=C/c2ccccc2Cl)[nH]n1	Shiga inhibitor 79.5, CHX counter 20.4
